The list is not random: actives were taken first. Their share in the collection is about 8.7%.
G9a block = inhibitors of human histone lysine methyltransferase G9a; actives 8.8% (n = 350,000); Q96KQ7; Potency, µM (doses to about 102 µM), inactives show at the top dose activity, negative = inhibition, hits mostly inhibitors; G9a H3K9 monomethylation, AlphaScreen, 2 h; also: % is scaled to controls: 0 for no effect and ±100 for the full control effect; nearly all actives have a fitted effect of over 75% in size
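AlphaScreen read-out: biotin-H3K9 peptide (500 nM) methylation by 20 nM enzyme with 20 uM SAM, 2 h at room temperature after 15 min compound preincubation; anti-monomethyl H3K9 antibody plus donor/acceptor beads, 10 min dark.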
Sfp PPTase inh = blocks B. subtilis Sfp PPTase activity | actives 3.5% (n = 310,000) | Q9F4F7 | Potency, µM, for inactives: largest response in the series, negative = inhibition, actives largely listed as inhibitors | Biochemical Sfp PPTase activity, qHTS;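 also: the enzyme is Sfp with the accession as filed and its product quenches rhodamine fluorescence; 0% = enzyme reaction without inhibitor and -100% = no enzyme wells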
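Buffer: 50 mM Hepes-Na pH 7.6, 10 mM MgCl2, 0.01% Nonidet P-40, 0.01% BSA. Enzyme 15 nM, pre-exposed to compound 15 min; substrates then added and fluorescence change tracked over 30 min.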
BAZ2B inh = blocks human BAZ2B; AlphaScreen BAZ2B-H3K14Ac peptide displacement; Potency, µM (series often up to 114 µM), for inactives: at the top dose activity change, negative = inhibition, usual class: inhibitors; actives 4.4% (n = 360,000); AID 504333; also: % is scaled to controls: 0 for no effect and ±100 for the full control effect; nearly all actives have a fitted effect of over 60% in size
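Complex of BAZ2B and biotin-H3K14Ac (50 nM apiece) forms over 30 min at RT, then faces library compounds up to 110 uM for another 30 min; AlphaScreen beads added, 20 min dark incubation, luminescence read.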
ALOX12 inh = blocks human arachidonate 12S-lipoxygenase. actives 1.1% (n = 580,000). Potency, µM (doses to about 108 µM), without a hit: at the top dose activity change, negative = inhibition, most hits filed as inhibitors. P18054. purified 12hLO, xylenol orange hydroperoxide absorbance. AID 1671190; also: % is scaled to controls: 0 for no effect and ±100 for the full control effect
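Hydroperoxide product was detected by ferrous iron/xylenol orange as the 573 to 405 nm absorbance ratio. Arachidonic acid at 40 uM (final) was turned over for 30 min at room temperature by 150 nM human 12hLO, pH 7.0 Hepes buffer, after 15 min compound preincubation.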
HP1b chromo inh = HP1-beta chromodomain-methylated histone interaction inhibition. AlphaScreen HP1-beta / biotin-H3K9me3 peptide binding. Potency, µM (titrated, usually from 114 µM), for inactives: at the top dose activity change, negative = inhibition, usual class: inhibitors. actives 0.56% (n = 390,000). AID 540317; also: nearly all actives have a fitted effect of over 70% in size
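HP1-beta protein (50 nM final) preincubated 30 min at room temperature with biotinylated H3(1-18)K9me3 peptide (50 nM) in PBS pH 7.4, 0.01% Tween-20, then compound added for 30 min. AlphaScreen streptavidin donor/nickel chelate acceptor beads (10 ug/mL final), 30 min dark, luminescence read.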
JMJD2A Tudor inh = blocks the human JMJD2A Tudor domain | actives 4.4% (n = 390,000) | O75164 | Potency, µM (series often up to 114 µM), for inactives: at the top dose activity change, negative = inhibition, actives largely listed as inhibitors | AlphaScreen JMJD2A-Tudor / H3K4me3 peptide binding; also: % is scaled to controls: 0 for no effect and ±100 for the full control effect; nearly all actives have a fitted effect of over 50% in size
Target sequence (O75164 whole entry, looked up, the tested form may be a part): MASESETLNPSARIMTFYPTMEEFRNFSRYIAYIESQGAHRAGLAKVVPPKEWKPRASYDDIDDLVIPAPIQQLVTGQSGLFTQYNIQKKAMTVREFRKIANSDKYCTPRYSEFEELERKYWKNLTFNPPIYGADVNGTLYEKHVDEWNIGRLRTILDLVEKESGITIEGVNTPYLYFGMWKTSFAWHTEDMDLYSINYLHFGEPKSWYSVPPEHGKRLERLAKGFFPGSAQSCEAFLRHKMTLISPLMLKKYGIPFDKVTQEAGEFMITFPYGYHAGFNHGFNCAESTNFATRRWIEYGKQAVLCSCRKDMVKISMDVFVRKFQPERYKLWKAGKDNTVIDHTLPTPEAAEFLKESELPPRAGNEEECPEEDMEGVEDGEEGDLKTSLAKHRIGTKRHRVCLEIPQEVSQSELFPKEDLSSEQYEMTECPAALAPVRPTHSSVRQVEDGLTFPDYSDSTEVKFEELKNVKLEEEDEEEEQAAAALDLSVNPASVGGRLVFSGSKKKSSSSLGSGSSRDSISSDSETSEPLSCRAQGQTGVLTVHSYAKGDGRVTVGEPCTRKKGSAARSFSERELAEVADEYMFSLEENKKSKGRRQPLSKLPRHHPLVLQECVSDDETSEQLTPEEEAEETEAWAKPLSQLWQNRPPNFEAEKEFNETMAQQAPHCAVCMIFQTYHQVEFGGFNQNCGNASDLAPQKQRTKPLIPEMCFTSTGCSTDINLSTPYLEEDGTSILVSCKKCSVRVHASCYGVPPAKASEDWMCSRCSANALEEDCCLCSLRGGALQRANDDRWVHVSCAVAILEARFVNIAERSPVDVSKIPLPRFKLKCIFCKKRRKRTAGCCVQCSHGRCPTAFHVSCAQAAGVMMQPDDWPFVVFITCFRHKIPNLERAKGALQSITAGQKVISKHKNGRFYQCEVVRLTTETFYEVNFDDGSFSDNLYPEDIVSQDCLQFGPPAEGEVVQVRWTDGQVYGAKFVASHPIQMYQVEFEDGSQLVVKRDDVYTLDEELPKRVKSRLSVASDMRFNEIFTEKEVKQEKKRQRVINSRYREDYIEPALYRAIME
An asterisk follows results filed as active; ! = not confirmed by another sample; [ ] = dose if it differs, or a comment. Calls follow the shape of the dose curve; as a rule, active = well fitted curve in the direction sought with a large enough effect; inconclusive = small, poorly fitted or top-dose-only effect, or another doubt; inactive = no such curve, though single readings can be large; an effect the other way counts as inactive or inconclusive. Potency is read from the fitted curve at half-maximal effect.

CCc1ccc(/C=N/O)cc1 was read as ALOX12 inh -28%.
O=C(CC12CC3CC(CC(C3)C1)C2)NCCc1ccc(Cl)cc1 was read as ALOX12 inh -15%.
`Cc1ccccc1C(=O)NC(=S)NCc1ccccc1` gave G9a block 13%[0.501 µM], Sfp PPTase inh 10%, BAZ2B inh -5%, ALOX12 inh inconclusive, HP1b chromo inh 76% and JMJD2A Tudor inh 14%.
Screening COc1cccc(C2C=C(c3ccc(C)c(C)c3)Nc3nnnn32)c1OC (stereo unspecified) returned G9a block -6%[59 µM], BAZ2B inh -1%, ALOX12 inh -25%, HP1b chromo inh 13% and JMJD2A Tudor inh -14%.
Screening Cc1ccc(C(=O)CNc2ccccc2C)cc1 returned G9a block inconclusive, Sfp PPTase inh -16%, BAZ2B inh -6%, ALOX12 inh inconclusive, HP1b chromo inh 14% and JMJD2A Tudor inh -13%.
For CC(=O)c1c(C)oc2c1cc(NS(=O)(=O)c1ccc(C(=O)O)cc1)c1ccccc12 the results were G9a block inconclusive, Sfp PPTase inh 22%, BAZ2B inh -7%, ALOX12 inh -7%, HP1b chromo inh -19% and JMJD2A Tudor inh -14%.
`O=[S+]([O-])(c1ccccc1)N1CC2(COCCN(CC3CC3)C2)C1` gave ALOX12 inh -6%[176 µM].
`COc1cc(OC)c(OC)cc1/C=N/n1c(COc2ccccc2)n[nH]c1=S` gave G9a block inconclusive, Sfp PPTase inh 45µM*, BAZ2B inh -32%, ALOX12 inh inconclusive, HP1b chromo inh inconclusive and JMJD2A Tudor inh 18µM*.
For COc1ccc(/C=N/NC(=O)Cn2nc(C)c([N+](=O)[O-])c2C)cc1 the results were G9a block 13%[59 µM], Sfp PPTase inh -2%, BAZ2B inh -3%, ALOX12 inh 3%, HP1b chromo inh 11% and JMJD2A Tudor inh 79µM*.
Screening Cn1cccc1/C=C(\C#N)C(N)=S returned G9a block 50µM*, Sfp PPTase inh -4%, BAZ2B inh inconclusive, ALOX12 inh 0%, HP1b chromo inh -17% and JMJD2A Tudor inh -23%.
`S=c1[nH]c2cc3ccccc3cc2[nH]1` gave G9a block 2.2µM*, Sfp PPTase inh 56µM*!, BAZ2B inh -18%, ALOX12 inh inconclusive, HP1b chromo inh 1% and JMJD2A Tudor inh -23%.
`CCc1ccccc1NC(=O)CSc1ncc(S(=O)(=O)c2ccccc2)c(=O)[nH]1` gave G9a block -1%[59 µM], BAZ2B inh 0%, ALOX12 inh -20%, HP1b chromo inh 26% and JMJD2A Tudor inh -4%.
Screening O=C(NNc1nc2cc3c(cc2s1)OCO3)c1ccccc1 returned G9a block 28µM*, Sfp PPTase inh inconclusive, BAZ2B inh -6%, ALOX12 inh inconclusive, HP1b chromo inh 28% and JMJD2A Tudor inh -18%.
Screening Cc1ccccc1-c1nccc(NCc2cccs2)n1 returned G9a block -3%[0.501 µM], Sfp PPTase inh 89µM* and ALOX12 inh inconclusive.
Screening Cn1c(-c2ccccc2)cc(=O)cc1-c1ccccc1 returned ALOX12 inh 2%.
Screening CCOC(=O)CCCCC(=O)c1[nH]c(=O)[nH]c1CSc1nc(C)cc(=O)[nH]1 returned G9a block inconclusive, Sfp PPTase inh 7%, BAZ2B inh 50µM*, ALOX12 inh -6%, HP1b chromo inh 18% and JMJD2A Tudor inh inconclusive.
`Cc1ccc(CN2CCN(c3ccccc3)CC2)o1` gave G9a block 22µM*, Sfp PPTase inh -18%, BAZ2B inh 50µM*, ALOX12 inh -71%, HP1b chromo inh inconclusive and JMJD2A Tudor inh 20µM*.
For O=S(=O)(Nc1ccc(N=Nc2ccc(O)c3ccccc23)cc1)c1ccccc1 the results were G9a block inconclusive, Sfp PPTase inh inconclusive, BAZ2B inh 40µM*, ALOX12 inh inconclusive, HP1b chromo inh 40µM* and JMJD2A Tudor inh 25µM*.

Screening data from PubChem BioAssay.
